From PubChem BioAssay (NCATS) come the findings set out here.

SMILES strings stand for the structures. Values without a mark were called inactive. The source made the active and inactive calls. Calls come from the whole dose curve; as a rule, active = well fitted curve in the direction sought with a large enough effect; inactive = no such curve, though single readings can be large or run the other way.

The nature of the experiment: qHTS for small molecule inhibitors of Yes1 kinase: Counter Assay (AID 686950).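 Note: no kinase present so only ADP-Glo detection of a fixed ADP amount is tested; luminescence from ADP-Glo reporting ADP in a fixed ATP and ADP mixture; 0% = DMSO wells with ATP plus ADP and -100% = ATP-only wells without ADP.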 Conditions: series mostly up to 76.9 µM; activity change, negative = inhibition: at the top concentration. The method in brief: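 ADP-Glo luminescence read after a 60 min room-temperature incubation of compound with an ATP/ADP mix (0.08 mM/0.02 mM) and no kinase, following a 20 min compound preincubation. Signal scaled between ATP+ADP (max) and 0.1 mM ATP-only (min) wells; Tris pH 7.5, Mg2+, DTT.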
Background: qHTS replaces the single test concentration by a dilution series.
With `COc1cc(N2CCN(C(C)C)CC2)ccc1Nc1nc(Nc2cccc(F)c2C(=O)O)c2cc[nH]c2n1`, the “activity change, negative = inhibition” value was 11.5%.

As to `CS(=O)(=O)CCN(CC#N)Cc1ccc(-c2ccc3ncnc(Nc4ccc(OCc5cccc(F)c5)c(Cl)c4)c3c2)o1`, the “activity change, negative = inhibition” value was 1.43%.

For `Cc1ccc(C(=O)NC2CCCCC2)cc1-c1ccc(C(=O)NCC2CC2)cc1`, the “activity change, negative = inhibition” value was 1.21%.

For `CCn1c(-c2nonc2N)nc2cncc(C(=O)NCCNC)c21`, the “activity change, negative = inhibition” value is -0.699%.

Turning to `COc1ccc2c(-c3ccnc(Nc4cccc(OC(F)(F)F)c4)n3)cnn2n1`, the “activity change, negative = inhibition” value was 0.583%.

As for `Cc1cc(Cl)cc2c(N=Nc3ccc(S(N)(=O)=O)cc3)c(O)[nH]c12`, the “activity change, negative = inhibition” value is 3.54%.

In the case of `COc1cc2c(cc1Nc1nc(N3CCc4ccccc43)c3cc[nH]c3n1)N(C(=O)CN(C)C)CC2`, the “activity change, negative = inhibition” value is 147%.

For the compound `Fc1ccc(Nc2nccc(-c3c(-c4ccc(C(F)(F)F)cc4)nn4ncccc34)n2)cc1F`, the “activity change, negative = inhibition” value is 4.62%.

With `CS(=O)(=O)CCNCc1ccc(-c2ccc3ncnc(Nc4ccc(OCc5ccccc5)c(Cl)c4)c3c2)o1`, the “activity change, negative = inhibition” value is 4.55%.

For `CN(C)C(=O)OC1CNC(C#Cc2cc3ncnc(Nc4ccc(OCc5cccc(F)c5)c(Cl)c4)c3s2)C1` (stereo not given), the compound was classed as inactive.

`O=C(OC1CNC(C#Cc2cc3ncnc(Nc4ccc5c(cnn5Cc5ccccc5)c4)c3s2)C1)N1CCOCC1` (stereo not given): the “activity change, negative = inhibition” value was 8.31%.

Take `Fc1ccc(-c2ncn(C3CCNCC3)c2-c2ccnc(Oc3ccccc3)n2)cc1`: the “activity change, negative = inhibition” value was 0.152%.

`O=S1CCN(Cc2ccc(-c3ccc4ncnc(Nc5ccc(OCc6cccc(F)c6)c(Cl)c5)c4c3)o2)CC1`: the “activity change, negative = inhibition” value was -3.35%.

For `NS(=O)(=O)c1ccc(N=Cc2c(O)[nH]c3ccc4ncsc4c23)cc1`, the compound was called inactive.

With `Cc1ccc(Nc2ccnc(Nc3cccc(C(N)=O)c3)n2)cc1O`, the “activity change, negative = inhibition” value was 7.04%.

With `O=C1NC(=O)C(c2cccc(Cl)c2)=C1Nc1ccc(Cl)c(C(=O)O)c1`, the “activity change, negative = inhibition” value was 4.85%.

Take `c1cc(-c2cnn3nc(N4CCOCC4)ccc23)nc(NC2CC2)n1`: the “activity change, negative = inhibition” value is 1.81%.

Turning to `CCn1c(-c2nonc2N)nc2cnc(Oc3cccc(NC(=O)c4ccc(N(C)C)cc4)c3)cc21`, the “activity change, negative = inhibition” value was 2.5%.

Regarding `COc1cc(C)c(N(C)C(=O)CN(C)C)cc1Nc1nc(Nc2cccc(F)c2C(N)=O)c2cc[nH]c2n1`, the “activity change, negative = inhibition” value was 8.33%.

Turning to `Nc1nccc(-c2c(-c3ccc(F)cc3)ncn2C2CCC(O)CC2)n1` (stereo not given), the “activity change, negative = inhibition” value was 1.35%.

For the compound `CS(=O)(=O)Nc1ccc(-c2ccc3c(NC(=O)C4CC4)n[nH]c3c2)cc1`, the “activity change, negative = inhibition” value is -3.38%.

With `Fc1cccc(COc2ccc(Nc3ncnc4sc(-c5ccco5)cc34)cc2Cl)c1`, the “activity change, negative = inhibition” value was 5.88%.

On to `Cc1nn(C)c2cc(N(C)c3ccnc(Nc4cccc(S(N)(=O)=O)c4)n3)ccc12`, for which the “activity change, negative = inhibition” value was 5.18%.

On to `O=S1CCN(Cc2ccc(-c3ccc4ncnc(Nc5ccc(OCc6ccccc6)c(F)c5)c4c3)o2)CC1`, for which the “activity change, negative = inhibition” value was 5.75%.

Consider `CC(C)c1ccc(-c2cc(-c3cn[nH]c3-c3ccccn3)ccn2)cc1`, for which the “activity change, negative = inhibition” value was -3.94%.

For the compound `COc1ccc2nc3c4nc5ccc(OC)cc5c4c4c(=O)[nH]c(=O)c4c3c2c1`, the “activity change, negative = inhibition” value is -2.58%.

As to `O=C(Nc1n[nH]c2cc(-c3cc(F)ccc3F)ccc12)C1CC1`, the “activity change, negative = inhibition” value was 2.29%.

As to `O=C(OC1CNC(C#Cc2cc3ncnc(Nc4ccc(Cc5ccccc5)cc4)c3s2)C1)N1CCOCC1` (stereo not given), the “activity change, negative = inhibition” value is -0.752%.

Turning to `CS(=O)(=O)CCNCc1cc(-c2cc3c(Nc4ccc(OCc5cccc(F)c5)c(Cl)c4)ncnc3s2)cs1`, the “activity change, negative = inhibition” value is -2.1%.

For the compound `C#Cc1cccc(Nc2ncnc3ccc(OCCCCNCCS(C)(=O)=O)cc23)c1`, the “activity change, negative = inhibition” value was 5.42%.

As for `COc1cccc(-n2ncc3c(NN=Cc4ccc(F)cc4)ncnc32)c1`, the “activity change, negative = inhibition” value was -1.32%.

Take `CC(=O)Nc1cccc(C#Cc2cncnc2Nc2ccc(OCc3cccc(F)c3)c(Cl)c2)c1`: the “activity change, negative = inhibition” value was 3.72%.

For `NCc1ccc(-n2c(-c3nonc3N)nc3cnccc32)cc1`, the “activity change, negative = inhibition” value was -1.03%.

Regarding `O=C1Nc2ccccc2C1=C1CCc2cc(O)ccc21`, the “activity change, negative = inhibition” value is -1.5%.

As to `COc1cc2ncnc(Nc3ccc(C)c(O)c3)c2cc1OC`, the “activity change, negative = inhibition” value was -3.93%.

Take `Cc1cc(O)cc(C)c1C=Cc1cncc(C(=O)N(C)C)c1`: the “activity change, negative = inhibition” value was 3.19%.

Regarding `CCOc1nccc2c1nc(-c1nonc1N)n2CC`, the “activity change, negative = inhibition” value is 6.17%.

On to `NS(=O)(=O)c1ccc(N=Nc2c(O)[nH]c3ccc(C(=O)NCCc4cnc[nH]4)cc23)cc1`, for which the “activity change, negative = inhibition” value was 7.42%.

Regarding `CC1=C(C(=O)Nc2ccc3[nH]ncc3c2)C(c2ccc3ccccc3c2)CC(=O)N1` (stereo not given), the “activity change, negative = inhibition” value was -3.69%.

Regarding `Nc1nc(-c2ccc3c(c2)C(=Cc2cc(Br)c(O)c(Br)c2)C(=O)N3)cs1`, the “activity change, negative = inhibition” value is 56.6%.
